In PubChem BioAssay (NCI):
Several values for one entry are separate records, joined by “and”; a condition that tells them apart may be missing. Identical values can stand only once. The panel holds about 83,000 compounds, 20% with a hit somewhere; the sample as a whole holds those more often.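 Assay: single dose, 48 h. Readout: percent growth (0 = no net growth; negative = cell death). Active: <10.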 A number with no mark means an inactive call. Activity calls are given as the source filed them.

Columns and labels:
Assay in all cases: NCI-60 one-dose screen, 48 h (100 = growth as untreated, 0 = no growth, -100 = all killed)
Conditions in all cases: 10 µM unless noted
[1] = tested on: EKVX NSCLC
[2] = tested on: SN12C renal
[3] = tested on: UO-31 renal
[4] = tested on: TK-10 renal
[5] = tested on: ACHN renal
[6] = tested on: A498 renal
[7] = tested on: HL-60(TB) leukemia
[8] = tested on: CCRF-CEM leukemia
[9] = tested on: OVCAR-5 ovarian
[10] = tested on: OVCAR-4 ovarian
[11] = tested on: SK-OV-3 ovarian
[12] = tested on: OVCAR-3 ovarian
[13] = tested on: HS 578T breast
[14] = tested on: CAKI-1 renal
[15] = tested on: MOLT-4 leukemia
[16] = tested on: SR leukemia
[17] = tested on: RPMI-8226 leukemia
[18] = tested on: OVCAR-8 ovarian
[19] = tested on: IGROV1 ovarian
[20] = tested on: SK-MEL-2 melanoma

| Structure (SMILES) | growth [1] | growth [2] | growth [3] | growth [4] | growth [5] | growth [6] | growth [7] | growth [8] | growth [9] | growth [10] | growth [11] | growth [12] | growth [13] | growth [14] | growth [15] | growth [16] | growth [17] | growth [18] | growth [19] | growth [20] |
| --- | --- | --- | --- | --- | --- | --- | --- | --- | --- | --- | --- | --- | --- | --- | --- | --- | --- | --- | --- | --- |
| COc1cc(C=C2C(=O)NC(=O)NC2=O)ccc1O | 153% | 96.5% | 94.4% | 127% | 101% | 69% | 95.6% | 113% | 92% | 101% | 107% | 110% | 123% |  |  |  |  |  |  |  |
| CC1CCNC(C)C1 (configuration not stated) |  |  |  |  |  |  | 113% |  |  |  |  |  |  |  |  |  |  |  |  |  |
| CCCC[C@@H]1CCN2C[C@@H](O)[C@@H](O)[C@@H]2[C@H]1O |  |  |  | 113% [100 µM] and 98.7% [100 µM] |  |  |  |  |  |  |  |  |  |  |  |  |  |  |  |  |
| O=C(NC(Cl)=C(Cl)Cl)P(=O)(c1ccccc1)c1ccccc1 |  | 107% | 95.8% | 118% | 112% | 102% | 110% | 98.6% | 105% | 101% | 107% | 115% | 113% | 85.7% | 87.1% | 88.3% | 101% | 126% | 95% |  |
| O=C(O)C(Br)CBr (configuration not stated) |  | 98% | 89.4% |  | 97.4% | 107% |  |  | 117% | 97.1% | 101% | 106% |  | 101% | 87.7% | 99% | 103% | 92.9% | 104% | 85.1% |
| Cc1ccc(C(=O)O[C@H](C(=O)O)[C@H](OC(=O)c2ccc(C)cc2)C(=O)O)cc1 |  | 102% |  | 105% | 106% | 120% | 95.4% | 105% | 114% | 103% | 96.9% | 111% | 128% | 102% | 90.9% |  | 106% | 98.8% | 103% |  |
| Oc1ccccc1C=NCCN=Cc1ccccc1O |  | 102% | 92.3% |  | 103% | 77.9% | 115% | 90% | 104% | 109% |  | 102% | 106% | 102% | 106% | 98.5% |  |  | 118% | 106% |
| O=c1c2ccccc2nc(-c2ccccc2Cl)n1-c1nnc(C(F)(F)F)s1 |  | 21.9% | 19.4% | 42% | 51.8% | -7.82% (active) | 1.24% (active) | 7.41% (active) | 78.2% | 37.5% | 25.7% | 18.7% | 26.7% | 3.51% (active) | 3.92% (active) | -6.69% (active) | 0.839% (active) |  | 37.6% |  |
| C=C1C(=O)OC2/C=C(\C)CC/C=C(/C)CC(OC(=O)/C(=C/CO)CO)C12 (configuration not stated) |  |  |  | -78.7% [100 µM] (active) and -88.5% [100 µM] (active) |  |  |  |  |  |  |  |  |  |  |  |  |  |  |  |  |
| O=[N+]([O-])c1cc(Br)c(O)c(Br)c1 |  | 106% | 87.5% |  | 118% | 70.1% | 119% | 100% | 115% | 122% | 103% |  | 109% | 108% | 107% | 102% | 98.9% | 99.1% | 111% | 108% |
| O=[N+]([O-])c1ccc(CI)cc1 |  | 60% | 91.9% | 112% | 65.5% | 95.7% | 64.4% | 21.5% | 96.8% | 102% | 116% |  | 111% | 54.5% | 14.7% | 34.4% | 53.2% | 84.4% | 115% |  |
| CC(Oc1ccc(-c2ccccc2)cc1)C(=O)O (configuration not stated) |  | 104% | 91.8% |  | 104% | 77.7% | 97.3% |  | 108% | 101% | 105% | 111% | 110% | 99.2% | 104% | 106% | 101% | 103% | 103% | 107% |
| C[N+]1(C)CCCC1c1cccnc1 (configuration not stated) |  | 99.8% | 99.7% |  | 114% |  |  |  | 109% | 107% | 108% | 108% | 89.2% | 98.2% | 102% | 97.8% | 99.4% | 104% | 115% | 112% |
| Cc1ccc(NC(=O)c2cc3ccccc3cc2O)c(C)c1 |  |  |  |  |  |  | 54.3% |  |  |  |  |  |  |  |  |  |  |  |  |  |
| O=S(=O)(O)c1ccc(Cl)cc1 |  |  |  |  |  |  | 89.1% |  |  |  |  |  |  |  |  |  |  |  |  |  |
| ClCc1ccc(Cl)c(Cl)c1 |  | 97.9% | 91.2% |  | 96.8% | 95.5% | 105% | 96.3% | 98.7% | 106% | 106% | 114% | 103% | 109% | 105% | 101% | 109% | 104% | 94.7% |  |
| O=C1C=CC(=O)N1CO |  |  |  |  |  |  | -11.7% (active) |  |  |  |  |  |  |  |  |  |  |  |  |  |
| O=C1c2ccccc2C(=O)N1N1CC1c1ccccc1 (configuration not stated) |  | 104% | 91.3% | 107% | 104% | 104% |  | 94.7% | 113% | 101% | 102% | 107% |  | 95.7% | 83.5% | 77.9% | 101% | 112% |  |  |
| NNC(=S)N/N=C(\C(=O)Nc1cccc(O)c1)C1C(=O)NC(=S)NC1=O |  |  |  | 132% [100 µM] and 93% [100 µM] |  |  |  |  |  |  |  |  |  |  |  |  |  |  |  |  |
| CNC(=O)O/N=C(\SC)C(=O)N(C)C | 112% | 104% | 93.1% | 103% | 101% | 95.8% | 88.9% |  | 101% | 119% | 102% | 107% | 96.4% | 107% | 86.5% | 72.2% |  |  | 110% |  |
| CCCCOC(N)=O |  | 103% | 89.1% |  |  | 125% |  | 102% | 110% | 106% |  | 109% |  | 103% | 96.8% | 96.1% | 114% | 98% | 113% | 113% |
| c1ccc2nc(-c3ccc4ccccc4n3)ccc2c1 |  |  |  |  |  |  | 101% |  |  |  |  |  |  |  |  |  |  |  |  |  |
| N#Cc1ccc(Cl)cc1 | 117% | 107% | 94.6% | 60.3% | 102% | 134% | 83.9% | 99.5% | 109% | 115% | 109% | 114% |  | 111% | 92.5% | 87% |  | 109% | 104% |  |
| CC1(C)CN=C(NN=C(/C=C/c2ccc(C(F)(F)F)cc2)/C=C/c2ccc(C(F)(F)F)cc2)NC1 |  | -74.3% (active) | 8.51% (active) | -17.9% (active) | -84.2% (active) | 2.54% (active) |  | -24.9% (active) | -87.5% (active) | -92.3% (active) | -7.65% (active) | -88% (active) | -38% (active) | -76.9% (active) | -59.1% (active) | -57% (active) | -26.8% (active) | -64% (active) | 22% |  |
| Nc1cccnc1 | 115% | 102% | 107% | 102% | 113% | 112% | 106% | 98.7% | 116% | 129% | 105% | 119% |  | 104% | 101% | 90.4% | 105% | 104% | 106% |  |
